PubChem BioAssay (EPA / NIEHS)
Where “and” joins values, the source holds several entries; their conditions need not be identical. Identical values can stand only once. The source holds several records for some structures; these can differ, active in one and inactive in another. Calls of active or inactive are those of the source. The calls were made as follows: active = hit-call score of the fitted dose curve at least 0.9, where 1 is the maximum; inactive = score below 0.9.

Experiments:
[1] = read-out: Interferon-gamma inducible Protein 10 (IP10), CXCL10 (gene 3627); experiment: BSK_hDFCGF_IP10: BioMAP Diversity Plus: hDFCGF Assay for Interferon-gamma inducible Protein 10 (IP10) Biomarker Activity (AID 2283053); conditions: primary human foreskin fibroblasts; actives raise or lower the signal
Summary of the method: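 IP-10 levels, quantified by ELISA, are taken from human foreskin fibroblast cultures 24 h after chemical treatment, with DMSO serving as negative control and baseline for bidirectional analysis.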

[2] = read-out: Urokinase-type plasminogen activator receptor (uPAR), PLAUR (gene 5329); experiment: BSK_CASM3C_uPAR: BioMAP Diversity Plus: CASM3C Assay for Urokinase-type plasminogen activator receptor (uPAR) Biomarker Activity (AID 2283054); conditions: primary human coronary artery smooth muscle cells; actives raise or lower the signal;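 also: cell-surface uPAR protein level quantified by ELISA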
[3] = read-out: Vascular cell adhesion molecule 1 (VCAM1), VCAM1 (gene 7412); experiment: BSK_CASM3C_VCAM1: BioMAP Diversity Plus: CASM3C Assay for Vascular cell adhesion molecule 1 (VCAM1) Biomarker Activity (AID 2283055); conditions: primary human coronary artery smooth muscle cells; actives raise or lower the signal;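 also: VCAM-1 protein level quantified by ELISA on the cells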
[4] = read-out: Collagen III, COL3A1 (gene 1281); experiment: BSK_hDFCGF_CollagenIII: BioMAP Diversity Plus: hDFCGF Assay for Collagen III Biomarker Activity (AID 2283056); conditions: primary human foreskin fibroblasts; actives raise or lower the signal
Summary of the method: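 Response relative to DMSO, fitted in both directions, reflects ELISA-measured collagen III in human primary skin fibroblasts 24 h after compound addition.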

[5] = read-out: Epidermal growth factor receptor (EGFR), EGFR (gene 1956); experiment: BSK_hDFCGF_EGFR: BioMAP Diversity Plus: hDFCGF Assay for Epidermal growth factor receptor (EGFR) Biomarker Activity (AID 2283057); conditions: primary human foreskin fibroblasts; actives raise or lower the signal
Summary of the method: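 Measured by ELISA: EGFR levels on primary human foreskin fibroblasts 24 h after chemical treatment, analysed relative to DMSO with bidirectional fitting.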

[6] = read-out: Interleukin-8 (IL8), CXCL8 (gene 3576); experiment: BSK_hDFCGF_IL8: BioMAP Diversity Plus: hDFCGF Assay for Interleukin-8 (IL8) Biomarker Activity (AID 2283058); conditions: primary human foreskin fibroblasts; actives raise or lower the signal
Summary of the method: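 Fibroblast monolayers (human foreskin, hDFCGF) received test chemical for 24 h before ELISA detection of IL-8; either increases or decreases relative to DMSO count as activity.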

[7] = BSK_hDFCGF_Proliferation: Cell Proliferation Assessment in the BioMAP Diversity Plus: hDFCGF Assay (AID 2283059); conditions: primary human foreskin fibroblasts;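 also: curves fitted for both rise and fall of signal versus DMSO baseline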
Summary of the method: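 Primary human foreskin fibroblasts, sub-confluent; […]; 10% TCA fix, 0.1% SRB stain, A560 total protein. Gain/loss fitted bidirectionally vs DMSO control.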

[8] = read-out: Macrophage colony-stimulating factor (MCSF), CSF1 (gene 1435); experiment: BSK_hDFCGF_MCSF: BioMAP Diversity Plus: hDFCGF Assay for Macrophage colony-stimulating factor (MCSF) Biomarker Activity (AID 2283060); conditions: primary human foreskin fibroblasts; actives raise or lower the signal
Summary of the method: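 fibroblasts (human foreskin, primary), 24 h post-dose; M-CSF by ELISA; bidirectional fit, DMSO = baseline.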

[9] = BSK_hDFCGF_SRB: Viability Assessment in the BioMAP Diversity Plus: hDFCGF Assay (AID 2283061); conditions: primary human foreskin fibroblasts;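 also: cells exposed to compound for 24 h before the read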
Summary of the method: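 SRB-based viability read on primary human skin fibroblasts at 24 h: TCA fixation, 0.1% dye, 560 nm. Gain or loss of signal is fitted against the DMSO negative control.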

[10] = read-out: TIMP metallopeptidase inhibitor 1 (TIMP1), TIMP1 (gene 7076); experiment: BSK_hDFCGF_TIMP1: BioMAP Diversity Plus: hDFCGF Assay for TIMP metallopeptidase inhibitor 1 (TIMP1) Biomarker Activity (AID 2283062); conditions: primary human foreskin fibroblasts; actives raise or lower the signal
Summary of the method: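 Bidirectional curve fitting against DMSO baseline yielded this endpoint, based on ELISA detection of TIMP-1 in primary human foreskin fibroblasts exposed to compound for 24 h.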

[11] = read-out: Monokine induced gamma interferon (MIG), CXCL9 (gene 4283); experiment: BSK_hDFCGF_MIG: BioMAP Diversity Plus: hDFCGF Assay for Monokine induced gamma interferon (MIG) Biomarker Activity (AID 2283063); conditions: primary human foreskin fibroblasts; actives raise or lower the signal
Summary of the method: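 Endpoint derived by bidirectional fitting relative to DMSO; MIG quantified via ELISA in primary human foreskin fibroblasts harvested 24 h after dosing.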

[12] = read-out: Matrix Metallopeptidase 1 (MMP1), MMP1 (gene 4312); experiment: BSK_hDFCGF_MMP1: BioMAP Diversity Plus: hDFCGF Assay for Matrix Metallopeptidase 1 (MMP1) Biomarker Activity (AID 2283064); conditions: primary human foreskin fibroblasts; actives raise or lower the signal
Summary of the method: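 hDFCGF primary fibroblasts (human foreskin); chemical added; 24 h; MMP1 by ELISA; bidirectional fit vs DMSO.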

[13] = read-out: Vascular cell adhesion molecule 1 (VCAM1), VCAM1 (gene 7412); experiment: BSK_hDFCGF_VCAM1: BioMAP Diversity Plus: hDFCGF Assay for Vascular cell adhesion molecule 1 (VCAM1) Biomarker Activity (AID 2283065); conditions: primary human foreskin fibroblasts; actives raise or lower the signal;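 as to AC50: VCAM-1 protein level quantified by ELISA after 24 h chemical exposure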
Summary of the method: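 Measured after 24 h chemical treatment of primary human skin fibroblasts, VCAM-1 was detected by ELISA and concentration-response analysed in both directions versus DMSO vehicle.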

[14] = read-out: Plasminogen activator inhibitor-1 (PAI1), SERPINE1 (gene 5054); experiment: BSK_hDFCGF_PAI1: BioMAP Diversity Plus: hDFCGF Assay for Plasminogen activator inhibitor-1 (PAI1) Biomarker Activity (AID 2283066); conditions: primary human foreskin fibroblasts; actives raise or lower the signal
Summary of the method: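 PAI-1 levels, determined by ELISA, served as the endpoint in human foreskin fibroblast cultures exposed to compound for 24 h, with DMSO as baseline.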

[15] = read-out: Intercellular Adhesion Molecule 1 (ICAM1), ICAM1 (gene 3383); experiment: BSK_KF3CT_ICAM1: BioMAP Diversity Plus: KF3CT Assay for Intercellular Adhesion Molecule 1 (ICAM1) Biomarker Activity (AID 2283067); conditions: primary human keratinocytes with fibroblasts; actives raise or lower the signal
Summary of the method: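 Bidirectional curve fitting against a DMSO baseline was applied to ICAM-1 ELISA signal from primary human skin co-cultures harvested 24 h after treatment, with SRB staining of parallel wells for overt cytotoxicity.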

[16] = read-out: Interferon-gamma inducible Protein 10 (IP10), CXCL10 (gene 3627); experiment: BSK_KF3CT_IP10: BioMAP Diversity Plus: KF3CT Assay for Interferon-gamma inducible Protein 10 (IP10) Biomarker Activity (AID 2283068); conditions: primary human keratinocytes with fibroblasts; actives raise or lower the signal
Summary of the method: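 In a primary skin co-culture of keratinocytes and fibroblasts, IP-10 is quantified by ELISA at 24 h after dosing. SRB staining of parallel wells monitors overt toxicity. Curves are fitted both directions against DMSO.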

[17] = BSK_KF3CT_SRB: Viability Assessment in the BioMAP Diversity Plus: KF3CT Assay (AID 2283069); conditions: primary human keratinocytes with fibroblasts;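 also: total protein by sulforhodamine B staining as a cytotoxicity measure; fitted for both signal gain and loss against DMSO baseline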
Summary of the method: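 Keratinocytes co-cultured with foreskin fibroblasts (human primary); chemical added, 24 h; fix 10% TCA, stain 0.1% SRB, A560. Bidirectional fit vs DMSO.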

[18] = read-out: Interleukin-1 alpha (IL1a), IL1A (gene 3552); experiment: BSK_KF3CT_IL1a: BioMAP Diversity Plus: KF3CT Assay for Interleukin-1 alpha (IL1a) Biomarker Activity (AID 2283070); conditions: primary human keratinocytes with fibroblasts; actives raise or lower the signal
Summary of the method: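 Chemicals were dosed onto co-cultured human keratinocytes and foreskin fibroblasts, IL-1a was quantified by ELISA at 24 h, and activity was fitted in both directions relative to DMSO controls.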

[19] = read-out: TIMP metallopeptidase inhibitor 2 (TIMP2), TIMP2 (gene 7077); experiment: BSK_KF3CT_TIMP2: BioMAP Diversity Plus: KF3CT Assay for TIMP metallopeptidase inhibitor 2 (TIMP2) Biomarker Activity (AID 2283071); conditions: primary human keratinocytes with fibroblasts; actives raise or lower the signal
Summary of the method: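 Keratinocyte–fibroblast co-culture, 24 h exposure; TIMP-2 ELISA, DMSO-normalised bidirectional fit. Parallel SRB (0.1%, TCA-fixed, 560 nm) total-protein staining gauges cytotoxicity.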

[20] = read-out: Transforming growth factor beta 1 (TGFb1), TGFB1 (gene 7040); experiment: BSK_KF3CT_TGFb1: BioMAP Diversity Plus: KF3CT Assay for Transforming growth factor beta 1 (TGFb1) Biomarker Activity (AID 2283072); conditions: primary human keratinocytes with fibroblasts; actives raise or lower the signal
Summary of the method: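 Signal changes in either direction, relative to DMSO, define activity here. TGF-b1 is read by ELISA from a human keratinocyte-fibroblast co-culture 24 h post-dose.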

Measured: AC50

Cc1cccc2c1ccc1ccccc12
inactive: all assays above

O=C(CC(=O)C(F)(F)C(F)(F)C(F)(F)F)c1cccs1
active: [2] 51.8 µM and 50.9 µM | [3] 40.6 µM and 38.2 µM | [7] 4.23 µM and 4.92 µM | [11] 7.78 µM | [12] 7.77 µM
inactive: [1] | [4] | [5] | [6] | [8] | [9] | [10] | [11] | [12] | [13] | [14] | [15] | [18] | [19]

OCC(F)(F)C(F)(F)C(F)(F)C(F)(F)C(F)(F)C(F)(F)C(F)(F)C(F)(F)C(F)(F)C(F)(F)C(F)(F)F
inactive: [1] | [2] | [3] | [5] | [6] | [7] | [8] | [9] | [10] | [11] | [12] | [13] | [14] | [15] | [18] | [19]
active: [4] 58 nM and 74.1 nM | [13] 0.189 µM

CCC(C)c1ccccc1O (configuration not stated)
inactive: all assays above

CN(Cc1cnc2nc(N)nc(N)c2n1)c1ccc(C(=O)N[C@@H](CCC(=O)O)C(=O)O)cc1
active: [8] 2.65 µM
inactive: [1] | [2] | [3] | [4] | [5] | [6] | [7] | [8] | [9] | [10] | [11] | [12] | [13] | [14] | [15] | [18] | [19] | [20]

COCN(COC)c1nc(N(COC)COC)nc(N(COC)COC)n1
not listed: [16]
inactive: all other assays above

Cc1ccc(N=Nc2c(O)ccc3ccccc23)c(C)c1
active: [1] 10 µM | [4] 6.8 µM | [8] 10 µM | [13] 5.25 µM | [19] 4.11 µM
not listed: [17]
inactive: all other assays above

O=P(O)(O)CCC(F)(F)C(F)(F)C(F)(F)C(F)(F)C(F)(F)C(F)(F)C(F)(F)C(F)(F)F
active: [4] 11.7 µM and 9.02 µM | [5] 29 µM | [7] 39.9 µM and 49.4 µM | [11] 0.615 µM | [14] 29.5 µM and 18.4 µM
inactive: [1] | [2] | [3] | [5] | [6] | [8] | [9] | [10] | [11] | [12] | [13] | [15] | [17] | [18] | [19]

COc1cc(OC)nc(NC(=O)NS(=O)(=O)Nc2ccccc2C(=O)N(C)C)n1
not listed: [17]
inactive: all other assays above

Oc1cc2ccccc2cc1O
active: [4] 20 µM | [7] 29.7 µM
not listed: [16]
inactive: all other assays above
